According to ChEMBL document CHEMBL3988442, “University of Dundee, Small-Polar-MMV Screening Library” (2021):
The whole screen tested about 48,000 compounds, of which about 13,000 (27%) showed an effect of 50% or more. This is one part of the list.

Test system: Wolbachia pipientis
Assay: Anti-Wolbachia Cell-Based Screen
Format: functional
Design: scale not given: in the data most compounds retested in dose-response had high values
Details: 5 µM

Q: How did the “Percent Effect” value turn out when `CN(C)C1CCN(C(=O)NCc2ccc(Cn3cncn3)cc2)CC1` was run?
A: -7.697%

Q: With `CCC1CN(CCCNS(C)(=O)=O)c2ccccc2O1` (configuration not stated) as the molecule, how does the “Percent Effect” value read?
A: -7.766%

Q: `O=C(NCC1CC1)C1CCC2(CN(C(=O)c3ccno3)C2)O1` (configuration not stated) was tested. Which “Percent Effect” value did it give?
A: -9.78%

Q: `Cc1nc(O)ccc1C(=O)N1CCCC1c1nc(-c2ccccc2)n[nH]1` (configuration not stated) was tested. Which “Percent Effect” value did it give?
A: -6.533%

Q: With `COc1cc(N2CCCn3cnc(COCCO)c3C2)ncn1` as the molecule, how does the “Percent Effect” value read?
A: -11.76%

Q: `CCc1nc(CSc2nnc(N)n2C2CC2)no1` was tested. Which “Percent Effect” value did it give?
A: 6.66%

Q: `CC(c1nc(C2CC2)no1)N(C)Cc1ccc(C#N)cc1` (configuration not stated) was tested. Which “Percent Effect” value did it give?
A: 15.66%

Q: How did the “Percent Effect” value turn out when `Cc1ccc(S(=O)(=O)NCC(C)(C)N)c(F)c1.Cl` was run?
A: 102.6%

Q: For `Cc1nc(CN2CCN(c3ncnc4ccccc34)CC2)no1`, which “Percent Effect” value is on record?
A: -20.36%

Q: `Cc1cc(C)cc(OCCN(C)Cc2ccc(S(=O)(=O)N(C)C)o2)c1` was tested. Which “Percent Effect” value did it give?
A: 89.38%

Q: `Cn1nc(COc2cccnc2)c2c1CCN(CC1CC1)C2.O=C(O)C(F)(F)F.O=C(O)C(F)(F)F` was tested. Which “Percent Effect” value did it give?
A: 110.2281%

Q: `Cc1oncc1C(=O)NCC(c1ccccc1Cl)N1CCOCC1` (configuration not stated) was tested. Which “Percent Effect” value did it give?
A: 10.8%

Q: How did the “Percent Effect” value turn out when `COCCCNC(=O)C(C)n1nc(-c2ccco2)cc(N)c1=O` (configuration not stated) was run?
A: 133.4%

Q: How did the “Percent Effect” value turn out when `O=C(O)C(F)(F)F.O=C(O)C(F)(F)F.O=C(c1ccc[nH]1)N1CCc2c(COCc3ccncc3)cncc2C1` was run?
A: -6.376%

Q: For `CCC1CN(Cc2nnc(C(C)C)o2)CCC(=O)N1Cc1ccccc1` (configuration not stated), which “Percent Effect” value is on record?
A: -5.543%

Q: Which “Percent Effect” value does the source give for `O=C(O)C(F)(F)F.O=C1COC2(CCN(Cc3cccs3)CC2)CN1c1ccsc1` here?
A: 102.1%

Q: How did the “Percent Effect” value turn out when `Cn1cc(CN2CCC(c3cc(COc4ccc(Cl)cc4)[nH]n3)C2)cn1` (configuration not stated) was run?
A: 120.4%

Q: Which “Percent Effect” value does the source give for `O=S(=O)(c1ccccc1)N1CCN(Cc2ccc(F)cc2Br)CC1` here?
A: 23.46%

Q: How did the “Percent Effect” value turn out when `Fc1ccc(CN2CCO[C@H]3[C@H](OCC4CC4)CC[C@@H]32)cc1.O=C(O)C(F)(F)F` was run?
A: 2.778%

Q: For `CC(Cc1ccco1)NC(=O)C1=NN(c2ccccc2)C(=O)CC1` (configuration not stated), which “Percent Effect” value is on record?
A: -5.577%

Q: How did the “Percent Effect” value turn out when `CC(C)CNC(=O)CN(C)S(C)(=O)=O` was run?
A: 111.5%

Q: `CCCNC(=O)C1CCN(CC2(O)CCC(C)CC2)CC1` (configuration not stated) was tested. Which “Percent Effect” value did it give?
A: -9.033%

Q: For `c1ccc2c(N3CCCCC3)cnnc2c1`, which “Percent Effect” value is on record?
A: -32.94%

Q: Which “Percent Effect” value does the source give for `O=C(c1ccc2c(c1)OCO2)N1CCCC(Nc2ccc(F)cc2)C1` (configuration not stated) here?
A: -14.66%

Q: `CN(Cc1ccc(C(N)=O)cc1)c1ccc(C(F)(F)F)cn1` was tested. Which “Percent Effect” value did it give?
A: 16.53%

Q: Which “Percent Effect” value does the source give for `CC(CNC(=O)c1ccc(C#N)cc1)N1CCc2ccccc21` (configuration not stated) here?
A: -4.664%

Q: `CN(C)C(C(=O)N1CCN(S(N)(=O)=O)CC1)c1ccccc1F` (configuration not stated) was tested. Which “Percent Effect” value did it give?
A: -29.81%

Q: With `Cc1cccc(NC(=O)CN(C)C(=O)c2ccc(-n3cccc3)nc2)n1` as the molecule, how does the “Percent Effect” value read?
A: 6.082%

Q: `CN(Cc1ccsc1)C(=O)Nc1ccc(S(C)(=O)=O)nc1` was tested. Which “Percent Effect” value did it give?
A: -1.265%

Q: Which “Percent Effect” value does the source give for `Cc1csc(C(C)(C)NCCNS(C)(=O)=O)n1` here?
A: -2.878%

Q: With `CCn1nc(C)c2ccn(CC(=O)NCC3CCCO3)c(=O)c21` (configuration not stated) as the molecule, how does the “Percent Effect” value read?
A: 132.9%

Q: With `CCCn1nc(C(=O)N2CCCC2c2noc(C)n2)ccc1=O` (configuration not stated) as the molecule, how does the “Percent Effect” value read?
A: -9.694%

Q: `Cc1cc(Cl)c(C)c(S(=O)(=O)N2CCN(Cc3ccncc3)CC2)c1Cl` was tested. Which “Percent Effect” value did it give?
A: 94.36%

Q: Which “Percent Effect” value does the source give for `O=S(=O)(c1ccc(Cl)cc1)N1CCN(CCCn2ccnc2)CC1` here?
A: -9.759%

Q: Which “Percent Effect” value does the source give for `COc1ccc(NC(=O)NC(C)(C)c2noc(C)n2)cc1` here?
A: -12.65%

Q: How did the “Percent Effect” value turn out when `O=C(CCN1CCCCCC1c1ccco1)N1CCOCC1` (configuration not stated) was run?
A: 1.206%

Q: With `Cc1cc(C)c(CNC(=O)N2CCC(N3CCCCC3)CC2)c(=O)[nH]1` as the molecule, how does the “Percent Effect” value read?
A: -48.68%

Q: Which “Percent Effect” value does the source give for `COc1ccc(CNC(=O)NCCc2csc(C)n2)cn1` here?
A: 78.6%

Q: Which “Percent Effect” value does the source give for `Cn1ccc(NC(=O)CN2C[C@H]3CC[C@@H]2CN(Cc2ccccn2)C3)n1` here?
A: -23.26%

Q: `O=C(c1ccc(-c2ccccc2)[nH]c1=O)N1CCCn2ncnc21` was tested. Which “Percent Effect” value did it give?
A: 1.123%

Q: With `CN(CC1Cc2ccccc2CN1C)C(=O)CSc1ccccn1` (configuration not stated) as the molecule, how does the “Percent Effect” value read?
A: 0.2013%

Q: With `CN(Cc1cccnc1)[C@@H]1CN(C(=O)c2ccco2)[C@@H]2CCCO[C@H]12` as the molecule, how does the “Percent Effect” value read?
A: 99.41%

Q: With `c1cc(CNCc2ccnc(N3CCCC3)c2)c2c(c1)OCO2` as the molecule, how does the “Percent Effect” value read?
A: -29.77%

Q: For `O=C(c1ncccn1)N1C[C@@H]2COC[C@]2(COc2cccnc2)C1`, which “Percent Effect” value is on record?
A: 108.1%

Q: Which “Percent Effect” value does the source give for `COc1ccc(C(=O)N2CC[C@@H](N3CCC(O)CC3)[C@H](O)C2)cc1C` here?
A: -6.669%

Q: How did the “Percent Effect” value turn out when `O=C(CN1CCCC(c2noc(C3CC3)n2)C1)N1CCCC1` (configuration not stated) was run?
A: -17.34%

Q: With `CCn1ncc2c1C(COC)CN(Cc1ccc(C)o1)C2` (configuration not stated) as the molecule, how does the “Percent Effect” value read?
A: 99.39%

Q: How did the “Percent Effect” value turn out when `COc1cccc(COCC(=O)N2CCCC(n3ccnc3C)C2)c1` (configuration not stated) was run?
A: -4.06%

Q: With `Cc1cc(-c2cnc(N3CCN(C)CC3)nc2-c2ccc(C)s2)on1` as the molecule, how does the “Percent Effect” value read?
A: -10.07%

Q: For `COCCN1CCOCC2(CCCN(Cc3cccc(F)c3)C2)C1.O=C(O)C(F)(F)F.O=C(O)C(F)(F)F` (configuration not stated), which “Percent Effect” value is on record?
A: 114.4%

Q: Which “Percent Effect” value does the source give for `O=S(=O)(CC1CCOCC1)NCc1ccnc(O)c1` here?
A: 1.758%

Q: How did the “Percent Effect” value turn out when `CCOc1ccc(CN2CCN(C(=O)c3ccc(C)n3C)CC2)cc1` was run?
A: 6.046%

Q: For `Cc1ccccc1CS(=O)(=O)c1nnc(N2CCOCC2)s1`, which “Percent Effect” value is on record?
A: -8.396%

Q: Which “Percent Effect” value does the source give for `O=C(O)c1ccnc(-c2ccnc(COc3ccccc3Cl)n2)c1` here?
A: -33.61%

Q: For `Cc1nc(N2CCCC(C)C2)nc2cc(S(C)(=O)=O)ccc12` (configuration not stated), which “Percent Effect” value is on record?
A: -6.696%

Q: How did the “Percent Effect” value turn out when `Cc1nnc(CSc2ccccn2)o1` was run?
A: -5.067%

Q: Which “Percent Effect” value does the source give for `CCCc1noc(CN2CCC(N(C)Cc3nnc(C4CC4)o3)C2)n1` (configuration not stated) here?
A: 109.8%

Q: `Cc1nnc(SCCC(=O)N(C)Cc2c(F)cccc2Cl)[nH]1` was tested. Which “Percent Effect” value did it give?
A: 13.01%

Q: `Cc1cc(C(C)NCCN2CCC(N(C)C)CC2)c(C)s1` (configuration not stated) was tested. Which “Percent Effect” value did it give?
A: -5.987%

Q: With `CCN(CC)C(=O)[C@@H]1C[C@H](N)CN1C(=O)c1cc2c([nH]c1=O)CCC2` as the molecule, how does the “Percent Effect” value read?
A: -7.026%

Q: How did the “Percent Effect” value turn out when `CN(C)C(=O)C1CN(Cc2nccs2)CCN(S(C)(=O)=O)C1` (configuration not stated) was run?
A: 115%

Q: How did the “Percent Effect” value turn out when `O=C(O)CCc1cc2n(n1)CCN(Cc1ccc3[nH]ccc3c1)C2` was run?
A: -14.18%

Q: How did the “Percent Effect” value turn out when `Cc1cnn(CC2CN(Cc3nc(-c4ccoc4)no3)CCO2)c1` (configuration not stated) was run?
A: -0.2172%

Q: How did the “Percent Effect” value turn out when `O=C(OCc1ccccc1)N1CC[C@H]2CC(CO)O[C@@H]2C1` (some centres not stated) was run?
A: -8.669%

Q: For `CCC(C)NC(=O)c1ccc(-c2ccco2)[nH]c1=O` (configuration not stated), which “Percent Effect” value is on record?
A: 3.717%

Q: For `Cc1cccc(-c2cccc(CC3(C(=O)O)CCOCC3)c2)c1`, which “Percent Effect” value is on record?
A: 103%

Q: How did the “Percent Effect” value turn out when `CCC1=N[C@@]2(CC[C@@H]3CN(CC(=O)N(C)C)C[C@@H]32)C(=O)N1CC1CC1.O=C(O)C(F)(F)F` was run?
A: -4.089%
